The list is not random: actives were taken first. Their share in the collection is about 4.2%.
NLRP3 yeast inh – NALP3 inhibition in yeast | AID 2825 | 0.39% of 330,000 active | inhibition, % at 10 µM | Yeast reconstituted NLRP3/ASC/caspase-1, beta-gal luminescence, 24 h;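 active means inhibition of 50% or more; inactive means inhibition below 50%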
tim10-1 inh – growth inhibitors of tim10-1 mutant yeast; inhibition, % at 20 µM; AID 463190; 2.2% of 330,000 active; S. cerevisiae tim10-1 ts strain growth, BacTiter-Glo, 24 h;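 active means inhibition of at least 40%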;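 further: mutant grown at 25 °C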
TIM10 inh – inhibits growth of TIM10 yeast strain | S. cerevisiae TIM10 strain growth, BacTiter-Glo luminescence, 24 h | inhibition, % at 10 µM | 1.4% of 330,000 active | AID 463195;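 active means inhibition of 40% or more at the single tested concentration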;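 further: wild-type TIM10 isogenic control strain grown at permissive 25 °C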
V-ATPase pH – regulators of yeast V-ATPase proton transport; AID 504577; response, % at 10 µM; S. cerevisiae, pHLuorin cytosolic pH fluorescence; 0.37% of 350,000 active; in the data active means response mostly above about 7.3%, no sharp cut-off; inactive means mostly below about 5.4%; further: actives read high
tim23-1 inh – inhibits growth of tim23-1 mutant yeast. 1.3% of 330,000 active. inhibition, % at 20 µM. S. cerevisiae tim23-1 growth, BacTiter-Glo luminescence, 24 h;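 active means growth inhibition of the mutant yeast at or above 50%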;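 further: temperature-sensitive mutant grown at 25 °C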
NALP1 yeast inh – blocks the NALP1 inflammasome reconstituted in yeast | S. cerevisiae NALP1/ASC/caspase-1 growth, X-gal OD620, 72 h | inhibition, % at 10 µM | 0.61% of 280,000 active; in the data active means inhibition mostly above about 24%, no sharp cut-off; inactive means mostly below about 32%
NALP3 confirm – NALP3 inhibition confirmation in yeast. shares compounds with NLRP3 yeast inh. yeast expressing human NALP3, luminescence. inhibition, % at 10 µM. 81% of 1,300 active; in the data active means inhibition above about 48%
Casp1 ASC ctr – active in yeast caspase-1-ASC counter-screen for NALP3 inhibitors; shares compounds with NLRP3 yeast inh; yeast expressing Caspase-1-ASC, luminescence counter screen; inhibition, % at 10 µM; 66% of 1,000 active
NALP3 retest – retest-confirmed inhibitor of NALP3 in yeast; shares compounds with NLRP3 yeast inh; yeast expressing human NALP3, luminescence read-out; inhibition, % at 10 µM; 53% of 1,000 active
Large screens that a line does not name were inactive (follow-up assays come after a bar, where shown). Unless noted, no stated cut-off is given here; in the data, active means inhibition above about 50%; inactive means the rest.

C[C@]12CCC3C(CC[C@H]4C[C@@H](O)CC[C@]34C)C1C[C@H](Br)[C@@H]2O (some centres undefined)	NLRP3 yeast inh 62 (no result: V-ATPase pH, NALP1 yeast inh) | NALP3 confirm 70
C[C@]12CC(=CO)C(=O)C[C@@H]1CC[C@@H]1[C@@H]2CC[C@@]2(C)[C@H]1CC[C@]2(C)O	none (no result: NLRP3 yeast inh, tim10-1 inh, TIM10 inh, V-ATPase pH, tim23-1 inh)
C[C@]12CCC(=O)C[C@H]1CC[C@@H]1[C@@H]2CC[C@]2(C)C(=O)CC[C@@H]12	NLRP3 yeast inh 66 (no result: NALP1 yeast inh) | NALP3 confirm 70 | Casp1 ASC ctr 61 | NALP3 retest inactive
C[C@]12CC[C@H](O)C[C@@H]1CC[C@H]1[C@H]3CCC(=O)[C@@]3(C)CC[C@@H]12	none (no result: NLRP3 yeast inh, tim10-1 inh, TIM10 inh, tim23-1 inh, NALP1 yeast inh)
CN1C(=O)N(C)C(=O)C(CCc2ccncc2)(Cc2ccc3c(c2)OCO3)C1=O	none
C[C@]12CC[C@H](O)CC1=CC[C@@H]1[C@@H]2CC[C@@]2(C)[C@H]1CC[C@]2(C)O	NLRP3 yeast inh 59 (no result: V-ATPase pH, NALP1 yeast inh) | NALP3 confirm 67 | Casp1 ASC ctr 59 | NALP3 retest inactive
CC(C)[C@H]1CC2C3CC=C4C[C@@H](O)CC[C@]4(C)C3CC[C@]2(C)[C@H]1O (some centres undefined)	NLRP3 yeast inh 53 (no result: V-ATPase pH, NALP1 yeast inh) | NALP3 confirm 56
C[C@]12CCC3C(CC[C@H]4C[C@H](O)CC[C@]34C)C1C[C@@H](O)[C@@H]2O (some centres undefined)	none (no result: NALP1 yeast inh)
C#C[C@]1(O)CCC2C3CC=C4C[C@H](O)CC[C@]4(C)C3CC[C@@]21C (some centres undefined)	none (no result: NLRP3 yeast inh, tim10-1 inh, TIM10 inh, tim23-1 inh, NALP1 yeast inh)
C[C@]1(O)CCC2C3CC[C@@H]4CC(=O)CC[C@]4(C)C3CC[C@@]21C (some centres undefined)	NLRP3 yeast inh 55 (no result: NALP1 yeast inh) | NALP3 confirm 69 | Casp1 ASC ctr 68 | NALP3 retest inactive
C[C@]12CCC3C(CC[C@H]4CC(=O)CC[C@]34C)C1CCC2=O (some centres undefined)	NLRP3 yeast inh 61 (no result: NALP1 yeast inh) | NALP3 confirm 56
CC(C)CC1(CCc2ccccc2)C(=O)NC(=O)NC1=O	none (no result: NLRP3 yeast inh, tim10-1 inh, TIM10 inh, tim23-1 inh, NALP1 yeast inh)
Fc1ccc(C(OCCN2CCCC2)c2ccc(F)cc2)cc1	none
C[C@]12CCC3C(CC[C@H]4C[C@@H](O)CC[C@]34C)C1C[C@@H](O)[C@@H]2O (some centres undefined)	none (no result: NLRP3 yeast inh, tim10-1 inh, TIM10 inh, tim23-1 inh, NALP1 yeast inh)
CC(=O)OC1CCC2(C)C(CCC3C2CC(=O)C2(C)C3CC(N3CC3)C2C(C)=O)C1 (centres undefined)	none (no result: NLRP3 yeast inh, tim10-1 inh, TIM10 inh, tim23-1 inh, NALP1 yeast inh)
CN(C)C(Cc1ccc(C#N)cc1)C(=O)c1ccccc1 (centres undefined)	none
C[C@]12CC[C@@H](O)C[C@@H]1CC[C@@H]1[C@@H]2CC[C@]2(C)C(=O)CC[C@@H]12	NLRP3 yeast inh 56 | NALP3 confirm 67 | Casp1 ASC ctr 60 | NALP3 retest 61
CCN1CCOC(c2ccccc2)C1 (centres undefined)	none (no result: NLRP3 yeast inh, tim10-1 inh, TIM10 inh, tim23-1 inh, NALP1 yeast inh)
CN(C)C(Cc1ccccc1)C(=O)c1ccc(-c2ccccc2)cc1 (centres undefined)	NLRP3 yeast inh 56 | NALP3 confirm 67 | Casp1 ASC ctr 55 | NALP3 retest 62
Nc1c2c(nc3sc4c(c13)CCCCC4)CCCC2	NLRP3 yeast inh 63, NALP1 yeast inh 67 | NALP3 confirm 79 | Casp1 ASC ctr inactive | NALP3 retest inactive
C[C@]12C[C@H](O)[C@@H](O)CC1=CCC1C2CC[C@@]2(C)C1CC[C@@H]2O (some centres undefined)	NLRP3 yeast inh 55 (no result: NALP1 yeast inh) | NALP3 confirm 66
C[C@]12CCC3C(CC[C@H]4C[C@H](O)CC[C@]34C)C1C[C@@H](CCCCl)[C@@H]2O (some centres undefined)	NLRP3 yeast inh 57 (no result: V-ATPase pH, NALP1 yeast inh) | NALP3 confirm 62
CCCCN(Cc1ccccc1)C1CCN(CCc2ccccc2)CC1	NALP1 yeast inh 48
Fc1ccc(C(OCCN2CCCC2)c2ccc(Br)cc2)cc1 (centres undefined)	NALP1 yeast inh 47
C[C@]12CCC3C(CC[C@@H]4C[C@@H](O)CC[C@]34C)C1CC[C@@H]2O (some centres undefined)	none (no result: NLRP3 yeast inh, tim10-1 inh, TIM10 inh, tim23-1 inh, NALP1 yeast inh)
C[C@]12CCC3[C@@H](CCC4=CC(=O)CC[C@@]43CO)C1CCC2=O (some centres undefined)	none
CC12C=CC(=O)CC1CCC1C2CCC2(C)C(O)C(O)CC12 (centres undefined)	none (no result: NLRP3 yeast inh, tim10-1 inh, TIM10 inh, tim23-1 inh, NALP1 yeast inh)
COC(=O)C1=C(c2ccc(S(C)(=O)=O)cc2)C[C@@H]2CC[C@H]1N2C(=O)NC1CC1	none (no result: NALP1 yeast inh)
C[C@H](O)[C@H]1CC[C@H]2[C@@H]3CCC4=CC(=O)CC[C@]4(C)[C@H]3CC[C@]12C	NLRP3 yeast inh 52 | NALP3 confirm 73 | Casp1 ASC ctr inactive | NALP3 retest inactive
CCCC(CCC)C(=O)OC[N+](C)(C)CCOC(=O)C(O)(c1ccccc1)C1CCCC1 (centres undefined)	NALP1 yeast inh 28
CN1C2CCC1/C(=C/c1ccccn1)C(=O)/C2=C\c1ccccn1	NALP1 yeast inh 101 (no result: NLRP3 yeast inh, tim10-1 inh, TIM10 inh, tim23-1 inh)
COC(=O)N(C)c1ccc(C(O)(C(=O)OC)C(F)(F)F)cc1 (centres undefined)	none
C[C@]12CCC3C(CC[C@H]4C[C@H](O)CC[C@]34C)C1CCC2=O (some centres undefined)	NLRP3 yeast inh 53 (no result: NALP1 yeast inh) | NALP3 confirm 68
BrCC1C[n+]2c(SCc3ccccc3)nc3sc4c(c3c2O1)CCCC4 (centres undefined)	none
C[C@]12CCC3C(CC[C@H]4C[C@H](OC(=O)c5cccnc5)CC[C@]34C)C1CCC2=O (some centres undefined)	NLRP3 yeast inh 54 (no result: NALP1 yeast inh) | NALP3 confirm 60
Fc1ccc(C(OCCN2CCN(CCCc3ccccc3)CC2)c2ccc(F)cc2)cc1	NLRP3 yeast inh 50 (no result: NALP1 yeast inh) | NALP3 confirm 59
COc1ccc(C(=O)C(Cc2ccccc2)N(C)C)cc1 (centres undefined)	NLRP3 yeast inh 56 | NALP3 confirm 72 | Casp1 ASC ctr inactive | NALP3 retest inactive
C[C@]12CCC3C(CC[C@H]4C[C@H](O)CC[C@]34C)C1C[C@H](O)[C@@H]2O (some centres undefined)	NLRP3 yeast inh 51 (no result: NALP1 yeast inh) | NALP3 confirm 50
CC(C(O)c1ccccc1)N(C)CCn1cnc2c1c(=O)n(C)c(=O)n2C (centres undefined)	none
CC(=O)N1Cc2cnnn2-c2ccccc2C1(C#N)Cc1ccccc1 (centres undefined)	none (no result: NLRP3 yeast inh, tim10-1 inh, TIM10 inh, tim23-1 inh, NALP1 yeast inh)

Compound activity (PubChem)
